Holding throughout (assay): NCI-60 one-dose screen, 48 h (100 = growth as untreated, 0 = no growth, -100 = all killed)
What all share (conditions): 10 µM unless noted

For experiment [1], the system named is SR leukemia.
In experiment [2] the test system is RPMI-8226 leukemia.
In experiment [3] the test system is OVCAR-8 ovarian.
In experiment [4] the test system is OVCAR-5 ovarian.
Experiment [5] deals with OVCAR-4 ovarian.
The subject of experiment [6] is SK-OV-3 ovarian.
In experiment [7] the test system is IGROV1 ovarian.
Experiment [8] has as its system OVCAR-3 ovarian.
For experiment [9], the system named is HS 578T breast.
The test system of experiment [10] is NCI/ADR-RES ovarian.

This is part of a sample that, as a whole, favours compounds with a hit. Of some 83,000 tested, about 20% had one in any assay.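 Treatment: one concentration, 48 hours, 96-well format. Scoring: percent growth, with anything below 10 considered active.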 Unmarked numbers belong to inactive results. Calls of active or inactive are those of the source.

`O=C(CCCl)OCCOc1ccccc1`: the growth in [1] was 94.5%; in [2] it was 53.6%; in [3] it was 102%; in experiment [4] it was 109%; in experiment [5], 102%; in experiment [6], 100%. Besides, the growth was 104% in experiment [7], 104% in experiment [8], 98.8% in [9] and 106% in experiment [10].
As for `O=C(O)c1cccc(-n2ncc(Cl)c(Cl)c2=O)c1`, the growth in experiment [1] was 102%; in experiment [2], 93.8%; in experiment [3], 107%; in [4], 106%; in [5] it was 91.1%; in [6], 106%. Moreover, the growth in experiment [7] is 130%; in experiment [8] it was 118%; in [9], 98.3%; in [10] it was 110%.
`Cc1[nH]n(-c2ccccc2)c(=O)c1C=NC(=S)C(N)=S`: the growth in experiment [1] is 89.9%; in [2], 94.6%; in experiment [3], 99.9%; in experiment [4], 109%; in experiment [5], 104%; in [6] it was 96%. Further, the growth in [7] was 112%; in experiment [8] it was 108%; in experiment [9], 92.1%; in experiment [10], 101%.
As to `C1=NCCc2ccccc21`, the growth in experiment [1] is 97%; in experiment [2] it was 99%; in [3], 99.1%; in experiment [4], 105%; in experiment [5], 98.7%; in experiment [6], 93%. Moreover, the growth is 105% in [7], 100% in experiment [8], 83.8% in [9] and 106% in experiment [10].
For `NNc1ncnc2c1ncn2C1OC(CO)C(O)C1O` (stereo not given), the growth is 17.5% in experiment [1]; 51.8% in experiment [2]; 25.6% in experiment [3]; 54.7% in experiment [4]; 45% in [5]; 2.11% (active) in [6]. Moreover, the growth in [7] is 66.7%; in experiment [8], 9.24% (active); in experiment [9], 53%; in experiment [10], 24.3%.
Regarding `O=Cc1c(O)c2ccccc2[nH]c1=O`, the growth in experiment [1] was 114%; in experiment [2], 109%; in experiment [3], 95.1%; in experiment [4], 98.5%; in experiment [5] it was 106%; in experiment [6], 105%. The growth in [7] is 104%; in experiment [8], 134%; in experiment [9] it was 106%; in experiment [10], 104%.
Take `CCOC(=O)/C(O)=C(\C=N\C(=S)Nc1ccc(Cl)c(Cl)c1)C(=O)OCC`: the growth was 85.7% in experiment [1]; 80.1% in experiment [2]; 92.5% in [3]; 91.8% in experiment [4]; 60.2% in experiment [5]; 81.6% in experiment [6]. The growth in [7] is 101%; in experiment [8] it was 100%; in [9], 95.6%; in experiment [10], 90.8%.
Take `COc1cc(OC)c(NC(=O)C(Sc2nc(C)cc(C)c2C#N)c2ccccc2)cc1Cl` (stereo not given): the growth was 98.4% in experiment [1]; 119% in [2]; 88.6% in experiment [3]; 106% in experiment [4]; 105% in experiment [5]; 85.3% in [6]. The growth is 93.4% in [7], 113% in experiment [8], 86.7% in experiment [9] and 96.9% in [10].
Take `C/C(=N\O)c1ccccn1`: the growth in experiment [1] was 94.5%; in experiment [2], 102%; in experiment [3], 97.7%; in experiment [4], 106%; in experiment [5], 97.3%; in experiment [6] it was 109%. Moreover, the growth is 110% in [7], 106% in [8], 95.5% in experiment [9] and 100% in [10].
In the case of `CCOS(=O)(=O)c1ccc([N+](=O)[O-])cc1`, the growth in [1] was 88.2%; in experiment [2], 106%; in [3] it was 104%; in experiment [4], 103%; in [5], 101%; in experiment [6], 111%. Besides, the growth is 105% in experiment [7], 106% in experiment [8], 108% in [9] and 105% in experiment [10].
On to `CCCC(=O)CC(=O)c1ccccc1`, for which the growth in [1] was 107%; in [2] it was 103%; in experiment [3], 93.6%; in [4] it was 101%; in experiment [5] it was 112%; in experiment [6] it was -20% (active). Moreover, the growth was 108% in experiment [7], 99.4% in experiment [8], 106% in [9] and 100% in experiment [10].
As for `Cc1ccc2[nH]c3ccccc3c2c1`, the growth in experiment [1] is 79.6%; in [2] it was 106%; in experiment [3] it was 98.4%; in [4], 105%; in [5] it was 100%; in experiment [6] it was 113%. The growth is 107% in experiment [7], 104% in experiment [8], 106% in experiment [9] and 109% in experiment [10].
Regarding `Cc1ccc(C(C)C)c(OCC(=O)O)c1`, the growth in experiment [1] was 109%; in [2] it was 107%; in experiment [3] it was 101%; in [4], 98.7%; in experiment [5], 112%; in [6], 108%. The growth in [7] is 109%; in [8], 113%; in [9], 101%; in experiment [10], 111%.
On to `c1ccc(-c2ccc3ccccc3c2)cc1`, for which the growth in [1] was 80.7%; in [2] it was 104%; in [3], 97.1%; in experiment [4], 99.6%; in experiment [5] it was 108%; in experiment [6] it was 90.5%. For the same molecule, the growth in experiment [7] is 85.3%; in experiment [8], 103%; in experiment [9], 84.5%; in [10], 105%.
Take `C/C(O)=C(/C=N/C(=S)Nc1ccccc1)C(=O)Nc1ccccc1C`: the growth in experiment [1] was 91.7%; in experiment [2] it was 103%; in experiment [3], 96.3%; in [4], 117%; in experiment [5], 83%; in experiment [6], 101%. In addition, the growth is 105% in experiment [7], 105% in experiment [8], 94.8% in experiment [9] and 103% in experiment [10].

(Values after PubChem BioAssay (NCI).)
